Data as given in the supplement of paper PMC10849652.
The full data set covers some 7,900 targets. This sample favours those with a hit. About 0.6% of all pairs of compound and target were hits. Values without a mark were called inactive.

How the values were obtained:
Assay in all cases: log2 fold change, soluble protein after heating vs DMSO (PISA); higher = thermal stabilisation; K562 cells, 10 uM, 30 min; active = over 0.2 and 3.5 SD of the protein, either way, in both replicates (recomputed)
bafetinib = compound: Cc1ccc(NC(=O)c2ccc(CN3CC[C@H](N(C)C)C3)c(C(F)(F)F)c2)cc1Nc1nccc(-c2cncnc2)n1 [bafetinib]
Outline: (§1)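 K562 cells (2×10^6 cells/mL) were treated with 10 μM compound for 30 min, and aliquots were heated for 3 min over 48°C-58°C. Pooled aliquots were extracted in PBS with 0.5% NP-40 at 4°C, and the supernatant after 21,000xg for 90 min was measured by TMTpro 16plex LC-MS/MS with channel sums equalised. Reported thermal stability, relative to control samples and from duplicates, is a log2 fold change.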

[1] = compound: Cc1cccc(CC(=O)N2CCc3c2ccc(-c2cn(C)c4ncnc(N)c24)c3F)n1
Outline: as §1

nilotinib = compound: Cc1cn(-c2cc(NC(=O)c3ccc(C)c(Nc4nccc(-c5cccnc5)n4)c3)cc(C(F)(F)F)c2)cn1 [nilotinib]
Outline: as §1

[2] = compound: Cc1nc(Nc2n[nH]c3c2CN(C(=O)N[C@H](CN(C)C)c2ccccc2)C3(C)C)c2sccc2n1
Outline: as §1

dasatinib = compound: Cc1nc(Nc2ncc(C(=O)Nc3c(C)cccc3Cl)s2)cc(N2CCN(CCO)CC2)n1 [dasatinib]
Outline: as §1

[3] = compound: Cc1ncc(-c2ccnc(Nc3ccc(S(C)(=O)=O)cc3)n2)n1C(C)C
Outline: as §1

[4] = compound: Cn1cc(-c2ccc3c(c2)CCN3C(=O)Cc2cccc(C(F)(F)F)c2)c2c(N)ncnc21
Outline: as §1

[5] = compound: Cn1cc(-c2ccc3nnc(C(F)(F)c4ccc5ncccc5c4)n3n2)cn1
Outline: as §1

tipifarnib = compound: Cn1cncc1[C@@](N)(c1ccc(Cl)cc1)c1ccc2c(c1)c(-c1cccc(Cl)c1)cc(=O)n2C [tipifarnib]
Outline: as §1

mubritinib = compound: FC(F)(F)c1ccc(/C=C/c2nc(COc3ccc(CCCCn4ccnn4)cc3)co2)cc1 [mubritinib]
Outline: as §1

UniProt Q16822, sequence (Q16822 whole entry, looked up): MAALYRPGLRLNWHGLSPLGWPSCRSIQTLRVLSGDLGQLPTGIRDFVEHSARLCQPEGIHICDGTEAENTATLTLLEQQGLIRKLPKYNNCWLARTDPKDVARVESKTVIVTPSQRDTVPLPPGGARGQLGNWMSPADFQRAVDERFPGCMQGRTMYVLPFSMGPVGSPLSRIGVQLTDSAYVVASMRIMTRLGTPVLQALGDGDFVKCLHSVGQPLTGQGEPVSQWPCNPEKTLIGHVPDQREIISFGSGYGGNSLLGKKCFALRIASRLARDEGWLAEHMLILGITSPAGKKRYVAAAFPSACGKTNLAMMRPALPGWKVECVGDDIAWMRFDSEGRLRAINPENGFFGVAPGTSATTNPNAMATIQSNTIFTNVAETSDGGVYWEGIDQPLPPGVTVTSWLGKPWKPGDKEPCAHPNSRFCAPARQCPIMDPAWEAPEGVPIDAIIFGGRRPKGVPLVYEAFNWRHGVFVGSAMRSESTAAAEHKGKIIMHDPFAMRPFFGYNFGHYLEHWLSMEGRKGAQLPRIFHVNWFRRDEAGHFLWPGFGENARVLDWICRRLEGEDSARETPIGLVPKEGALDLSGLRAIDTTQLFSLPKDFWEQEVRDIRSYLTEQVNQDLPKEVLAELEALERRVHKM
UniProt O00408, sequence (O00408 whole entry, looked up): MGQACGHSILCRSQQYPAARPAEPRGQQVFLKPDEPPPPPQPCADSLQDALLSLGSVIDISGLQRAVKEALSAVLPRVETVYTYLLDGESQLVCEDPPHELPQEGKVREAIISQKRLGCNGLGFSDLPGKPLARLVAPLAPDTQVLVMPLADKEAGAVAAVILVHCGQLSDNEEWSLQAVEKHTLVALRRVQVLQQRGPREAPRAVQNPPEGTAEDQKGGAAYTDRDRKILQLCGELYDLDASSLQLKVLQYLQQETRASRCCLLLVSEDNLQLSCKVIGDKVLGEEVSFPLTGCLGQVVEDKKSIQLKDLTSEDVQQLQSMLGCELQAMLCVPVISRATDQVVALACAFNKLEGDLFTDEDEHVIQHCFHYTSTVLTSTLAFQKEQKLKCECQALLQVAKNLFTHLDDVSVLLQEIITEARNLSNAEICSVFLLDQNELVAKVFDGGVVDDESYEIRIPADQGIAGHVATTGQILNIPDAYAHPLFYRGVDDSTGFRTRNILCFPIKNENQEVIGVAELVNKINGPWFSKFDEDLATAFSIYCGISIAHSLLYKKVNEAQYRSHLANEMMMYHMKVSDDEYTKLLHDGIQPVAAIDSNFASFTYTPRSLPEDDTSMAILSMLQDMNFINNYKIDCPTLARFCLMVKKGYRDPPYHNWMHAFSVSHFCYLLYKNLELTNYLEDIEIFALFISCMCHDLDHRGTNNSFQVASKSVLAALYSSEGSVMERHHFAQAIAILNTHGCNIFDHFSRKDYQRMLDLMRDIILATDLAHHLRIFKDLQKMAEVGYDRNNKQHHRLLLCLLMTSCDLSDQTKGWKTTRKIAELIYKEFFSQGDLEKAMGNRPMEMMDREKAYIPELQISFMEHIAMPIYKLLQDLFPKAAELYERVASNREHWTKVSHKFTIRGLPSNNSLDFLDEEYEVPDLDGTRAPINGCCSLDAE
UniProt Q15257, sequence (Q15257 whole entry, looked up): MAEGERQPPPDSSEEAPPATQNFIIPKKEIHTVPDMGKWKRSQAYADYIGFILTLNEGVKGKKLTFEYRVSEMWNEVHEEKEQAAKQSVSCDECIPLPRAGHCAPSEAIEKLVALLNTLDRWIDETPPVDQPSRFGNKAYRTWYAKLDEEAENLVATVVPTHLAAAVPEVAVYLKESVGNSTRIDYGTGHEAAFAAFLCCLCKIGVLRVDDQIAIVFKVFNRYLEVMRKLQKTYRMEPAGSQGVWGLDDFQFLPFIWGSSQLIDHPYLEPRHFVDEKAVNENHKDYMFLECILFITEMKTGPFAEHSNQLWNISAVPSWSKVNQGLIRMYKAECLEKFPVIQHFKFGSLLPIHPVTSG
UniProt P62333, sequence (P62333 whole entry, looked up): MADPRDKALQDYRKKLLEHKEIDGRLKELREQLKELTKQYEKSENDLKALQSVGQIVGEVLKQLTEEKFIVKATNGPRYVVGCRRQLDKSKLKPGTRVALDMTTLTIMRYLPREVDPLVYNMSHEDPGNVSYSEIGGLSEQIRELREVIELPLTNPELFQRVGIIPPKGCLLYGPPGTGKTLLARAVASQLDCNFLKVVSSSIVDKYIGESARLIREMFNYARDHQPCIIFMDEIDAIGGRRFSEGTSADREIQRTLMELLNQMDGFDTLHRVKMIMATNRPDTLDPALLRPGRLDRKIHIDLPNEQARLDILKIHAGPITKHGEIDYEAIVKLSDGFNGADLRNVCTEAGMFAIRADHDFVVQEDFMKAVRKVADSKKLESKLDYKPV
UniProt O60256, sequence (O60256 whole entry, looked up): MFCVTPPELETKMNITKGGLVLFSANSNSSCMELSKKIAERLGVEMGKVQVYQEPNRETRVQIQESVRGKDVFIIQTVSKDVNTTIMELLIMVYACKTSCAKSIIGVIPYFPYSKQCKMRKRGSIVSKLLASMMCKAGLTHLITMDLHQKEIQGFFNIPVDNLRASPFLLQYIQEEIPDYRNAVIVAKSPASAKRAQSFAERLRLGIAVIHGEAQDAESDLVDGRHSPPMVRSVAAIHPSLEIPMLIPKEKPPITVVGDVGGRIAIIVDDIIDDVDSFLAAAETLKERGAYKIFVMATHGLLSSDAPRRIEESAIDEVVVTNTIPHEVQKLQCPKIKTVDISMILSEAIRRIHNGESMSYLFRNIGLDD
UniProt Q8TAP8, sequence (Q8TAP8 whole entry, looked up): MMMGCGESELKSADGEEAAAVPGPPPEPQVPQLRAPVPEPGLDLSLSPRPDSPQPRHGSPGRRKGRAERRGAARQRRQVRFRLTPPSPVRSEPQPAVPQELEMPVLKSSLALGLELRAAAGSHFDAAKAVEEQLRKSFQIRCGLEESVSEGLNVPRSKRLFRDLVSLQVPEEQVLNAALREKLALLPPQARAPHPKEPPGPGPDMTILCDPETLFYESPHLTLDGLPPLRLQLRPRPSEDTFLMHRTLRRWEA
UniProt P05423, sequence (P05423 whole entry, looked up): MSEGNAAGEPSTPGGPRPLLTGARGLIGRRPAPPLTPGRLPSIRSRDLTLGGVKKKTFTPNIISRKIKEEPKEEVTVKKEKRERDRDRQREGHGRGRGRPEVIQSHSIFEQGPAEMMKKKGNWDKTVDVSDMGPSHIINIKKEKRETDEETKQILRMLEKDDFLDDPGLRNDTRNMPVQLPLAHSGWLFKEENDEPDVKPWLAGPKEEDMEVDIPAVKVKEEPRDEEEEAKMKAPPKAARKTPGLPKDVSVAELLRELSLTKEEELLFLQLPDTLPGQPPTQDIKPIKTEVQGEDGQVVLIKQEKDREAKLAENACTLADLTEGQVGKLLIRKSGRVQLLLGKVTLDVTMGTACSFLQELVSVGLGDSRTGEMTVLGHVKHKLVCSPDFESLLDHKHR
UniProt Q969N2, sequence (Q969N2 whole entry, looked up): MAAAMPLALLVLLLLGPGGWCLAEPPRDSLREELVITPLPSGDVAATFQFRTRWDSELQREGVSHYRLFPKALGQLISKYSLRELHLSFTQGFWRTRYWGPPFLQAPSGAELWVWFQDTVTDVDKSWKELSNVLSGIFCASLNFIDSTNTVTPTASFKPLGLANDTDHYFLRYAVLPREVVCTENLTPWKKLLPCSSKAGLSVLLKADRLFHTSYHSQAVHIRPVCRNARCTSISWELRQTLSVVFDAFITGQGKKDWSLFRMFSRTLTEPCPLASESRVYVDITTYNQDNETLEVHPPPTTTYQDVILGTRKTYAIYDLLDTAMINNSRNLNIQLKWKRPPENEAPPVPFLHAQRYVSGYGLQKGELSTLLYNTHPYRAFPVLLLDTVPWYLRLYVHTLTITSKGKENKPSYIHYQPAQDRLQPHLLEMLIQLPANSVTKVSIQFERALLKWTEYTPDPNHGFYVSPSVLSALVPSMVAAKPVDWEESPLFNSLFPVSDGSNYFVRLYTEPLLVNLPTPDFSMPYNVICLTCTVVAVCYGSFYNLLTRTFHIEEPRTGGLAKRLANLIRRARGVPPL
UniProt Q9UMR5, sequence (Q9UMR5 whole entry, looked up): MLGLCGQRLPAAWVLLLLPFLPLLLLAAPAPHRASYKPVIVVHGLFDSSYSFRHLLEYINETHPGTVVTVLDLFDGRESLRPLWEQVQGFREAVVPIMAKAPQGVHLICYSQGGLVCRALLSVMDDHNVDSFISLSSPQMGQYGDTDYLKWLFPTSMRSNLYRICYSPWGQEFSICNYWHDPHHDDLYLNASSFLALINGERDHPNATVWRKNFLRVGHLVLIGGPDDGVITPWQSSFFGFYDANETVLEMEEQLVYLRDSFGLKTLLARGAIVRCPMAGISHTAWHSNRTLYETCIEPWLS
UniProt Q9H307, sequence (Q9H307 whole entry, looked up): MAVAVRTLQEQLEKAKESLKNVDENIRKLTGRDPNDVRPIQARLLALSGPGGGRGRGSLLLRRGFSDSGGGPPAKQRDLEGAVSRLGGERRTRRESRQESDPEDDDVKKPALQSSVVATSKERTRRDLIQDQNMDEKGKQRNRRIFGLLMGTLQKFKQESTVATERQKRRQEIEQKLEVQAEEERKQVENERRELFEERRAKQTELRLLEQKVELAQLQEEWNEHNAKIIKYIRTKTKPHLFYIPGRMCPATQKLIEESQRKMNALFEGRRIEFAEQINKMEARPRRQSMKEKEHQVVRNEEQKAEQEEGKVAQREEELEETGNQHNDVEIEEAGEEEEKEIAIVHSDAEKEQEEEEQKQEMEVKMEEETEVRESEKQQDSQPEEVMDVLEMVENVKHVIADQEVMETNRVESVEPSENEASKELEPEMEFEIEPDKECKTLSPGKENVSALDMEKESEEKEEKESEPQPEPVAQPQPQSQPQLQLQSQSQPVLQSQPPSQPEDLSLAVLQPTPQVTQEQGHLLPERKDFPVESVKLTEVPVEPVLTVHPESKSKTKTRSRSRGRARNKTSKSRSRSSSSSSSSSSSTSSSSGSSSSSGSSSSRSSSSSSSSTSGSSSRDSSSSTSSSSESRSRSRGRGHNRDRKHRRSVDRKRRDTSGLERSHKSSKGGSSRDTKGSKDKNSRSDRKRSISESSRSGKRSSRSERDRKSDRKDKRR

Target | log2 fold change (bafetinib) | log2 fold change [1] | log2 fold change (nilotinib) | log2 fold change [2] | log2 fold change (dasatinib) | log2 fold change [3] | log2 fold change [4] | log2 fold change [5] | log2 fold change (tipifarnib) | log2 fold change (mubritinib)
PFDN1 (UniProt O60925) | 0.038 | -0.041 | 0.012 | 0.026 | 0.076 | -0.023 | 0.153 | 0.328 | -0.061 | 0.039
PIK3C3 (UniProt Q8NEB9) | 0.065 | -0.011 | 0.043 | -0.039 | -0.04 | 0.202 | -0.035 | -0.006 | 0.047 | 0.042
PRKACB isoform 2 (UniProt P22694) | -0.06 | 0.04 | -0.021 | 0.647 (active) | -0.021 | -0.037 | -0.013 | -0.004 | -0.144 | 0.051
PSMC5 (UniProt P62195) | 0.078 | 0.035 | -0.041 | 0.035 | 0.033 | -0.014 | -0.113 | -0.006 | 0.09 | -0.014
PSMD1 (UniProt Q99460) | 0.16 | 0.037 | 0.006 | 0.041 | 0.065 | -0.017 | -0.102 | 0.019 | 0.068 | -0.019
PIGT (UniProt Q969N2) | -0.042 | 0 | -0.029 | 0.046 | -0.031 | -0.028 | -0.011 | 0.003 | -0.029 | -0.037
PARG (UniProt Q86W56) | 0.166 | 0.118 | 0.004 | -0.123 | -0.162 | -0.025 | 0.093 | -0.015 | -0.061 | 0.061
PTPA (UniProt Q15257) | -0.038 | 0.011 | -0.014 | 0.012 | -0.014 | -0.002 | 0.034 | 0.03 | 0.013 | 0.028
PIR (UniProt O00625) | -0.073 | 0.001 | 0.009 | -0.006 | -0.044 | -0.014 | -0.003 | 0.028 | -0.069 | 0.11
PLCB3 (UniProt Q01970) | -0.059 | -0.084 | -0.104 | 0.033 | -0.092 | -0.006 | -0.006 | 0.061 | -0.039 | 0.003
POLR3D (UniProt P05423) | -0.052 | 0.044 | 0.023 | -0.125 | 1.17 | 0.057 | -0.082 | 0.046 | 0.018 | -0.072
PPT2 isoform 3 (UniProt Q9UMR5) | -0.301 (active) | -0.013 | 0.031 | 0.013 | 0.055 | -0.045 | 0.07 | 0.037 | 0.013 | 0.034
PDE2A (UniProt O00408) | 0.021 | -0.02 | 0.023 | 0.016 | -0.103 | -0.012 | 0.063 | -0.03 | -0.031 | -0.051
PRPSAP2 (UniProt O60256) | -0.034 | 0.124 | -0.024 | 0.064 | -0.028 | -0.005 | -0.037 | -0.018 | 0.023 | -0.008
PDE4DIP isoform 4 (UniProt Q5VU43) | 0.022 | -0.071 | -0.054 | -0.113 | 0.037 | -0.027 | 0.021 | 0.021 | 0.038 | 0.022
PRMT7 (UniProt Q9NVM4) | -0.114 | -0.086 | -0.002 | -0.047 | -0.213 | -0.01 | -0.038 | 0.124 | -0.116 | 0.092
PTRHD1 (UniProt Q6GMV3) | -0.067 | 0.024 | 0.08 | -0.032 | -0.007 | -0.061 | 0.111 | 0.332 (active) | 0.028 | 0.043
PPIL4 (UniProt Q8WUA2) | -0.001 | 0.002 | 0.002 | -0.483 (active) | -0.065 | -0.113 | -0.031 | -0.018 | -0.01 | 0.005
PCYT1B (UniProt Q9Y5K3) | -0.193 | -0.068 | -1.28 (active) | -0.105 | -0.142 | -0.089 | -0.024 | -0.037 | -0.053 | 0.168
PSMD13 (UniProt Q9UNM6) | 0.126 | 0.003 | -0.002 | 0.082 | 0.023 | -0.018 | -0.114 | -0.008 | 0.095 | -0.019
PRKAB1 (UniProt Q9Y478) | -0.154 | 0.006 | -0.119 | -0.162 | -0.037 | -0.007 | 0.04 | -0.026 | 0.008 | -0.104
PNN (UniProt Q9H307) | -0.08 | -0.008 | -0.028 | -0.344 (active) | 0.062 | -0.039 | 0.028 | 0.231 | 0.255 | -0.098
PTGR2 (UniProt Q8N8N7) | 0.084 | -0.151 | 0.003 | -0.215 | -0.025 | 0.07 | 0.112 | 0.485 (active) | 0.184 | -0.066
POLR3K (UniProt Q9Y2Y1) | -0.006 | -0.039 | 0.035 | -0.003 | 0.098 | 0.01 | -0.02 | -0.021 | 0.033 | -0.088
PSMC1 (UniProt P62191) | 0.065 | 0.02 | -0.025 | 0.062 | 0.036 | -0.014 | -0.082 | 0 | 0.087 | -0.015
PSMC6 (UniProt P62333) | 0.069 | 0.008 | -0.029 | 0.069 | 0.039 | -0.02 | -0.068 | 0.002 | 0.104 | -0.048
PFAS (UniProt O15067) | 0.033 | 0.311 | -0.359 (active) | -0.113 | -0.003 | 0.059 | 0.341 (active) | 0.06 | 0.018 | 0.52 (active)
PCK2 (UniProt Q16822) | -0.052 | 0.027 | -0.05 | 0.027 | -0.035 | -0.006 | 0.041 | 0.003 | 0 | -0.022
PEX13 (UniProt Q92968) | -0.159 | 0.106 | -0.046 | 0 | 0.014 | 0.035 | -0.071 | -0.075 | -0.027 | 0.042
PPP1R35 (UniProt Q8TAP8) | -0.039 | 0.058 | 0.008 | -0.031 | -0.04 | -0.095 | -0.024 | -0.042 | -0.022 | 0.065
